Test systems include T-47D breast; BT-549 breast; MDA-MB-435 melanoma; SW-620 colon; MCF7 breast; HCT-116 colon; HCC-2998 colon; KM12 colon.
What all share (test): NCI-60 one-dose screen, 48 h (100 = growth as untreated, 0 = no growth, -100 = all killed)
What all share (settings): 10 µM unless noted

This is part of a sample that, as a whole, favours compounds with a hit. Of some 83,000 tested, about 20% had one in any assay.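 Single-dose data. Exposure time 48 hours. Values below 10 considered active.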 A number with no mark means an inactive call. Calls of active or inactive are those of the source.

Consider `Cc1ccc(S(=O)(=O)NNC(=O)/C(=C\c2ccc(Cl)cc2)c2nc3ccccc3s2)cc1`, for which the growth was 95% with T-47D breast; 106% in the assay on BT-549 breast; 96.9% in the assay with MDA-MB-435 melanoma; 93.6% in the assay on SW-620 colon; 78.7% in the assay on MCF7 breast; 84.3% in the assay on HCT-116 colon. In addition, the results for the growth with HCC-2998 colon and with KM12 colon were 103% and 96.6%, respectively.
Turning to `COc1ccc(/C=C/c2nc(Nc3ccc(S(=O)(=O)Nc4cc(C)on4)cc3)c3ccccc3n2)cc1`, the growth in the assay on T-47D breast is 37.4%; with BT-549 breast, 85.8%; in the assay on MDA-MB-435 melanoma it was 39.3%; in the assay with SW-620 colon, 70%; in the assay with MCF7 breast, 32.1%; in the assay with HCT-116 colon it was 68.1%. Besides, the values for the growth in the assay with HCC-2998 colon and with KM12 colon were 69.6% and 49%, respectively.
`Cc1cc2nc3c4cc([N+](=O)[O-])ccc4n(CCN(C)C)c3nc2cc1C`: the growth in the assay with T-47D breast is 10.6%; with BT-549 breast, 31.7%; in the assay with MDA-MB-435 melanoma, -32.2% (active); in the assay with SW-620 colon, -5.68% (active); with MCF7 breast, 4.74% (active); in the assay on HCT-116 colon, 2.59% (active). In addition, the growth with HCC-2998 colon was -37.2% (active); in the assay with KM12 colon, 5.62% (active).
With `Cc1ccc(NS(=O)(=O)c2ccc(-c3cnc(C4CC4)o3)cc2)cc1C(F)(F)F`, the growth in the assay with T-47D breast is 55.1%; in the assay on BT-549 breast it was 63.8%; with MDA-MB-435 melanoma, -4.02% (active); in the assay on SW-620 colon, 37.2%; in the assay on MCF7 breast, 26.6%; in the assay on HCT-116 colon, 41.1%. The figures for the growth with HCC-2998 colon and in the assay with KM12 colon were 84.1% and 38.6%, respectively.
On to `C=C(C)[C@@H]1CC[C@]2(C(=O)N3CCN(C)CC3)CC[C@]3(C)[C@H](CC[C@@H]4[C@@]5(C)C/C(=C/c6cccnc6)C(=O)C(C)(C)[C@@H]5CC[C@]43C)[C@@H]12`, for which the growth is 54.2% in the assay with T-47D breast; 83.2% in the assay on BT-549 breast; 69.4% in the assay with MDA-MB-435 melanoma; 48.1% in the assay with SW-620 colon; 27.2% with MCF7 breast; 25.3% in the assay with HCT-116 colon. In addition, the values for the growth in the assay on HCC-2998 colon and in the assay with KM12 colon were 77.5% and 54.7%, respectively.
For the compound `CCN(CC)CCCC(C)Nc1cc(O)cc2cccnc12` (stereo not drawn), the growth is 110% in the assay with T-47D breast; 105% in the assay with BT-549 breast; 106% with MDA-MB-435 melanoma; 97.2% in the assay with SW-620 colon; 95% in the assay with MCF7 breast; 87.6% with HCT-116 colon. Besides, the growth in the assay on HCC-2998 colon was 96.4%; with KM12 colon, 105%.
Regarding `Cc1ccc(NC(=O)c2cc(-c3nc4ccccc4s3)c(=O)n(NS(=O)(=O)c3ccc(Cl)cc3)c2N)cc1`, the growth was 98.7% with T-47D breast; 115% in the assay with BT-549 breast; 99.4% with MDA-MB-435 melanoma; 111% with SW-620 colon; 93.7% in the assay with MCF7 breast; 95.6% in the assay on HCT-116 colon. The growth in the assay with HCC-2998 colon is 118%; in the assay on KM12 colon, 98.8%.
`CCNc1nc2cc(Nc3ccnc4cc(Cl)ccc34)ccc2o1`: the growth in the assay on T-47D breast is 66.4%; with BT-549 breast it was 81.4%; in the assay with MDA-MB-435 melanoma it was 9.8% (active); in the assay with SW-620 colon, 54.9%; with MCF7 breast, 40.8%; with HCT-116 colon, 42.3%. Besides, the growth was 68.7% in the assay with HCC-2998 colon and 38% in the assay on KM12 colon.
As to `c1ccc2c(-c3c[nH]c4ccccc34)c3c(cc2c1)[nH]c1ccccc13`, the growth in the assay on T-47D breast was 33.8%; in the assay on BT-549 breast, 67.4%; in the assay with MDA-MB-435 melanoma it was -3.69% (active); in the assay on SW-620 colon it was 42.6%; with MCF7 breast, 30.9%; in the assay with HCT-116 colon, 46.9%. Moreover, the growth was 82.8% in the assay on HCC-2998 colon and 35.7% in the assay on KM12 colon.
As to `COc1ccc(CCn2cncc2-c2c[nH]c3ccccc23)cc1`, the growth with T-47D breast is 80.2%; in the assay with BT-549 breast, 90%; with MDA-MB-435 melanoma it was 100%; in the assay with SW-620 colon, 87.9%; in the assay with MCF7 breast, 78.7%; with HCT-116 colon, 80.5%. Besides, the growth is 91.8% with HCC-2998 colon and 97.8% with KM12 colon.
In the case of `Cc1nc2sccn2c1-c1nc2sccn2c1/C=C1/C(=O)Nc2ccccc21`, the growth in the assay on T-47D breast is 27.6%; in the assay with BT-549 breast, 36%; in the assay on MDA-MB-435 melanoma it was -63.8% (active); in the assay on SW-620 colon it was 9.78% (active); with MCF7 breast, 10.6%; with HCT-116 colon, 24.1%. Also, the growth in the assay on HCC-2998 colon was 66.8%; in the assay with KM12 colon it was 12.5%.
`Fc1ccc2c(-c3cncn3CCc3ccccc3)c[nH]c2c1`: the growth in the assay with T-47D breast was 74.4%; in the assay with BT-549 breast it was 105%; with MDA-MB-435 melanoma, 93.2%; in the assay on SW-620 colon it was 90.8%; in the assay on MCF7 breast it was 86.6%; in the assay on HCT-116 colon it was 75.7%. Further, the figures for the growth with HCC-2998 colon and with KM12 colon were 102% and 97.9%, respectively.
On to `O=C(Nc1ccccc1C(=O)N/N=C(\c1ccccc1)c1ccccn1)c1ccc(F)cc1`, for which the growth in the assay on T-47D breast is 12.7%; with BT-549 breast, 16.1%; with MDA-MB-435 melanoma, 29.5%; in the assay with SW-620 colon, 30.2%; in the assay with MCF7 breast, 12.7%; with HCT-116 colon it was 17%. Besides, the growth in the assay on HCC-2998 colon was 32.5%; with KM12 colon, 26.6%.
On to `O=C(N/N=C/c1cc2ccccc2n2nnnc12)Nc1ccccc1`, for which the growth with T-47D breast was 108%; in the assay with BT-549 breast, 114%; with MDA-MB-435 melanoma it was 102%; in the assay on SW-620 colon, 107%; in the assay on MCF7 breast it was 92.3%; in the assay with HCT-116 colon, 113%. In addition, the results for the growth with HCC-2998 colon and with KM12 colon were 108% and 104%, respectively.
Consider `CC1(C)NCCC[C@]2(C)[C@H]3CC[C@@H]4[C@H]5[C@H](C(=O)/C=C/c6ccco6)CC[C@]5(CO)CC[C@@]4(C)[C@]3(C)CC[C@@H]12`, for which the growth was 75.7% in the assay with T-47D breast; 89.1% in the assay on BT-549 breast; 66.7% in the assay on MDA-MB-435 melanoma; 69.7% in the assay with SW-620 colon; 46.6% in the assay on MCF7 breast; 33.7% in the assay with HCT-116 colon. In addition, the results for the growth with HCC-2998 colon and in the assay with KM12 colon were 91.4% and 82.9%, respectively.
As to `Cn1ccnc1C(=O)/C=C/c1ccc(CC(=O)Nc2ccc(F)cc2)cc1`, the growth in the assay with T-47D breast is 28.8%; with BT-549 breast, 23.6%; in the assay on MDA-MB-435 melanoma, 19.7%; in the assay on SW-620 colon, 10.1%; in the assay with MCF7 breast, 28%; in the assay on HCT-116 colon, 4.94% (active). In addition, the growth with HCC-2998 colon was 85.4%; with KM12 colon, 6.52% (active).

These data come from PubChem BioAssay (NCI).
